# Assay results reported in PubChem BioAssay (NCI).
# About 83,000 compounds went through this panel and 20% of them were active in at least one assay; those are over-represented in the sample as a whole.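 Single-concentration screen, 48 h exposure, 96-well plates. Endpoint: percent growth. Below 10 = active.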 Unmarked numbers belong to inactive results. Activity calls are given as the source filed them.
# Tests used:
# Assay in all cases: NCI-60 one-dose screen, 48 h (100 = growth as untreated, 0 = no growth, -100 = all killed)
# Settings in all cases: 10 µM unless noted
# T-47D breast = system: T-47D breast
# BT-549 breast = system: BT-549 breast
# MDA-MB-435 melanoma = system: MDA-MB-435 melanoma
# SW-620 colon = system: SW-620 colon
# MCF7 breast = system: MCF7 breast
# HCT-116 colon = system: HCT-116 colon
# HCC-2998 colon = system: HCC-2998 colon
# KM12 colon = system: KM12 colon
Structure (SMILES),growth (T-47D breast),growth (BT-549 breast),growth (MDA-MB-435 melanoma),growth (SW-620 colon),growth (MCF7 breast),growth (HCT-116 colon),growth (HCC-2998 colon),growth (KM12 colon)
CCOC(=O)C(c1ccccc1)N1C(=O)c2ccccc2C1=O (centres undefined),97.3%,90.3%,93.1%,97.4%,91.4%,98.5%,98.4%,98.8%
Cc1cc(C)c(S(=O)(=O)/N=c2/n(-c3ccccc3)nc3n2CCN3C2=NCCN2)c(C)c1,77.8%,73.8%,69.5%,84.8%,90.8%,55.7%,61.5%,85.4%
COc1ccc(C2=C(c3cn(C)c4ccccc34)C(=O)OC2)cc1OC,23.8%,45.9%,-8.21% (active),19.7%,18.8%,29.3%,65.9%,26.4%
CCCCCCCCCCCCCCNC(=O)Nc1ccc(Cl)c(Cl)c1,33.9%,24.7%,18.3%,32.9%,30%,23.6%,14.5%,35.8%
O=C1CC(c2ccccc2)Cc2nc3ccc(Cl)cc3cc21 (centres undefined),75.5%,4.62% (active),-38.6% (active),23%,54%,5.45% (active),5.28% (active),1.73% (active)
CCCCOC(=O)c1c(C)[nH]c(/C=C2\N=C(c3ccc[nH]3)C=C2OC)c1C,-46.1% (active),14.9%,-51.1% (active),11.6%,-44.2% (active),-76.1% (active),-28.1% (active),-5.76% (active)
N/C(=N\c1nc2ccccc2[nH]1)NC(=O)Cc1cccc2ccccc12,71.4%,85.3%,94.3%,85.6%,59.4%,67.4%,103%,82%
CCOC(=O)c1sc2nc(-c3cc(OC)c(OC)c(OC)c3)nc(N3CCOCC3)c2c1C,-6.97% (active),41.2%,35.7%,36.4%,27.1%,25.6%,51.5%,31.4%
CCN(CC)CCCC(C)Nc1ccnc2cc(Cl)c(SCc3ccccc3)cc12 (centres undefined),-58.3% (active),-81% (active),-71.2% (active),-85.3% (active),-49.5% (active),-67.8% (active),-84.1% (active),-32.4% (active)
COc1ccc(/C=C2\N=C(Nc3ccccc3)N(NC(=O)c3ccccn3)C2=O)cc1,63.6%,94.1%,98.7%,102%,87.5%,90.1%,105%,96.1%
Cc1ccc(NC(=S)/N=c2/n(-c3ccccc3)nc3n2CCN3C2=NCCN2)cc1,92.2%,-6.96% (active),105%,97%,94.6%,48.6%,102%,109%
O=C(Nc1cccc2ccccc12)c1cc2ccccc2cc1O,14.4%,11.6%,0.191% (active),16.6%,8.7% (active),7.65% (active),27.7%,10.2%
Cc1c(Cn2cc(COc3ccc(Br)cc3)nn2)c(C)c(Cn2cc(COc3ccc(Br)cc3)nn2)c(C)c1Cn1cc(COc2ccc(Br)cc2)nn1,70.2%,97.1%,98.7%,85%,90%,92.3%,114%,99.8%
O=c1[nH]c2cc(Cl)c(Cl)cc2n2cc3ncccc3c12,49%,109%,87%,53.4%,30.4%,71.1%,88%,78.4%
Cn1cc(-c2nnc(-c3cn(C)c4ncc(Br)cc34)o2)c2ccccc21,62%,95.2%,27.4%,83.6%,44.7%,98%,95.9%,56.3%
C#CCNC(=O)CC[C@@H](C)[C@H]1CC[C@H]2[C@@H]3CC[C@@H]4CC(=O)CC[C@]4(C)[C@H]3CC[C@]12C,4.15% [100 µM] (active),-60% [100 µM] (active),-39.7% [100 µM] (active),-58.2% [100 µM] (active),-6.31% [100 µM] (active),-1.19% [100 µM] (active),0.203% [100 µM] (active),-26.6% [100 µM] (active)
COc1ccc2nc3c(cc2c1)C(=O)CC(c1ccccc1)C3 (centres undefined),75%,51.7%,-67.7% (active),17.8%,56.2%,11.1%,91.3%,10.8%
O=[N+]([O-])c1ccc(O)c(-c2nc3ccccc3s2)c1,49.7%,60.7%,71.4%,87.8%,81%,73%,89.7%,77.2%
C=C(CN=[N+]=[N-])[C@@H]1CC[C@]2(C)[C@H](CC[C@@H]3[C@H]4[C@H]5OC(=O)[C@@]4(CCC5(C)C)CC[C@]32C)[C@@]1(C)CCC#N,55.6% [100 µM],78.7% [100 µM],76.3% [100 µM],87.3% [100 µM],64.5% [100 µM],47.3% [100 µM],89.3% [100 µM],81.7% [100 µM]
COC(=O)[C@]12CCC(C)(C)C[C@H]1C1=CC[C@@H]3[C@@]4(C)C/C(=C/c5cccnc5)C(=O)C(C)(C)[C@@H]4CC[C@@]3(C)[C@]1(C)CC2,-12% [100 µM] (active),-45.7% [100 µM] (active),-51.1% [100 µM] (active),-43.4% [100 µM] (active),-65.1% [100 µM] (active),-29.4% [100 µM] (active),-72.8% [100 µM] (active),-48.6% [100 µM] (active)
COc1cc(/C=C/C(=O)/C=C/c2ccc(-n3ccnc3)cc2)ccc1O,58%,102%,-9.19% (active),8.7% (active),6.22% (active),97.5%,42.7%,-42.4% (active)
C[C@H]1[C@H](C)CC[C@]2(C(=O)N3CCN(C)CC3)CC[C@]3(C)C(=CC[C@@H]4[C@@]5(C)C/C(=C/c6ccco6)C(=O)C(C)(C)[C@@H]5CC[C@]43C)[C@H]12,20.3% [100 µM],50.8% [100 µM],42.6% [100 µM],39.9% [100 µM],23.9% [100 µM],19% [100 µM],38.2% [100 µM],35.7% [100 µM]
C=C(C)[C@@H]1CC[C@]2(COCCC#N)CC[C@]3(C)[C@H](CC[C@@H]4[C@@](C)(CCCNCCC#N)[C@H](C(=C)C)CC[C@]43C)[C@@H]12,23.4% [100 µM],41% [100 µM],1.59% [100 µM] (active),-38.3% [100 µM] (active),9.79% [100 µM] (active),-53.8% [100 µM] (active),12.9% [100 µM],27.4% [100 µM]
COc1cc(C(=O)/C=C/c2c(-c3ccc(F)cc3)nc3sccn23)cc(OC)c1OC,19.8%,19.2%,-72.7% (active),13.7%,-8.44% (active),23.3%,73.1%,-12.1% (active)
CCN(CC)c1ccc2cc(C(Nc3ccc(C)cc3)c3nnnn3C(C)(C)C)c(=O)oc2c1 (centres undefined),71.1%,89.1%,97.5%,102%,81.4%,87.9%,107%,103%
CCN=C1C=CC(=C(c2ccc(N(CC)CC)cc2)c2ccc(N(CC)CC)cc2)c2ccccc21,-45.7% (active),-67.2% (active),-31.6% (active),-42.9% (active),-74% (active),-45.7% (active),-81% (active),-86.2% (active)
O=C1Nc2ccccc2/C1=C/C(=O)c1ccc(N2CCCC2)cc1,40.5%,107%,-51.9% (active),5.46% (active),17.8%,103%,77.9%,15.1%
Cc1ccc(-c2cc(-c3ccc(C)cc3)nc(N3CCN(CCNc4ccnc5cc(Cl)ccc45)CC3)n2)cc1,71.8%,67.6%,23.3%,-29.1% (active),15.5%,-3.1% (active),16.6%,31.9%
